{"source": "PubChem BioAssay (NCI)", "note": "The panel holds about 83,000 compounds, 20% with a hit somewhere; the sample as a whole holds those more often.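 Negative percent growth values reflect cell death: -40 means 40% of the cells present at the start died, and -100 means all died.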 A number with no mark means an inactive call. The source made the active and inactive calls.", "data": [{"test_system": "NCI-H23 lung", "test": "NCI-60 one-dose screen, 48 h (100 = growth as untreated, 0 = no growth, -100 = all killed)", "settings": "10 µM unless noted", "description": "Growth inhibition of the NCI-H23 human Non-Small Cell Lung tumor cell line is measured as a screen for anti-cancer activity. Cells are grown in 96 well plates and exposed to the test compound for 48 hours. Compounds are tested at a single concentration, which is 10^-5 M for most compounds. The reported endpoint is percent growth (GI% or GIPRCNT), where numbers from 0 - 100% represent growth inhibition, and numbers from -100% - 0 represent cell death. For example, a value of 40 represents 60% growth inhibition. A value of 0 means no net growth occurred over the course of the experiment. A value of -40 indicates 40% of cells at the beginning of the experiment died by the end of the experiment. A value of -100 means all cells are dead at the end of the experiment.\nNCI-60 Human Tumor Cell Lines Screen was performed using the standard one-dose NCI protocol, which is described in more detail at https://dtp.cancer.gov/discovery_development/nci-60/default.htm.\nCompounds with GIPRCNT values below 10 were considered active. Activity score was based on GIPRCNT using the following formula: […]\nScore is 0 for GIPRCNT values of 100 or above, 50 for GIPRCNT values of 0, and 100 for GIPRCNT values of -100.", "values": [{"smiles": "CC1(COc2ccc3ncc(C#Cc4cncc(C(=O)Nc5cc(C(C)(C)C)on5)c4)n3n2)COC1", "growth": "28.7%"}, {"smiles": "Cn1c(SC(C(=O)Nc2ccc(F)cc2)c2ccccc2)nc2ccccc2c1=O", "note": "(stereo not given)", "growth": "103%"}, {"smiles": "COc1cc(/C=N/n2cnc3oc(-c4ccccc4)cc3c2=N)cc(CN2CCN(C)CC2)c1O", "growth": "104%"}, {"smiles": "c1ccc(-c2c(-c3ccccc3)[n+](Cc3ccc4ccccc4c3)c(-c3ccccc3)n2Cc2ccc3ccccc3c2)cc1", "growth": "-81% (active)"}, {"smiles": "CC(C)=CCc1c(O)c(CC=C(C)C)c2c(c1O)C(=O)C1=C[C@@H]3C[C@H]4C(C)(C)O[C@@](C/C=C(\\C)C(=O)O)(C3=O)[C@@]14O2", "growth": "-59.3% (active)"}, {"smiles": "COc1ccc2c(c1)c(-c1nnc(N)nc1-c1cn(C)c3ccccc13)cn2C", "growth": "92.4%"}, {"smiles": "NC(=O)C(=Cc1ccc(Cl)cc1)C(N)=O", "growth": "74.5%"}, {"smiles": "COc1cc2cc(Oc3ccc(NC(=O)c4cccc(C(F)(F)F)c4)cc3)c(C)nc2cc1OCCN(C)C", "growth": "90.4%"}, {"smiles": "CNC(=O)c1cc(Oc2ccc3nc(NC(=O)c4cccc(C(F)(F)F)c4)sc3c2)ccn1", "growth": "101%"}, {"smiles": "COc1ccc(-c2nnc(SCc3ccc(O)c4ncccc34)o2)cc1", "growth": "38.2%"}, {"smiles": "C=CCn1c(SCC(=O)Nc2cccc(C(=O)/C=C/c3ccc(Br)cc3)c2)nc2ccccc2c1=O", "growth": "85.1%"}, {"smiles": "CNC(=O)c1cc(Oc2ccc3nc(NC(=O)c4ccc(CN5CCN(C)CC5)c(C(F)(F)F)c4)sc3c2)ccn1", "growth": "51.8%"}, {"smiles": "O=C1c2c(c3c4cccnc4[nH]c3c3ccc4ccccc4c23)C(=O)N1CCN1CCOCC1", "growth": "45.3%"}, {"smiles": "CCn1c2ccc(/C=N/NS(=O)(=O)CCN(C)C)cc2c2cc(/C=N/NS(=O)(=O)CCN(C)C)ccc21", "growth": "97.4%"}, {"smiles": "COc1ccc(S(=O)(=O)NCCCNc2nccc(-n3cnc4ccccc43)n2)cc1", "growth": "91.9%"}, {"smiles": "CCCCSc1nnc(-c2ccc(-c3ccc(Cl)cc3)nc2C)o1", "growth": "95%"}, {"smiles": "Nc1nc(-c2cccc([N+](=O)[O-])c2)c(N=Nc2cccc(Cl)c2)s1", "growth": "45.5%"}, {"smiles": "CCCCCCCCNC(=O)c1ccc(Cn2c(CCCC)nc3c(N)nc4ccccc4c32)cc1", "growth": "38.8%"}, {"smiles": "COc1ccc(-c2cc(-c3ccc(Cl)cc3)nc3nc(N)nn23)cc1", "growth": "108%"}, {"smiles": "COc1cc(C2=NN(C(C)=O)C(c3ccc(N4CCOCC4)cc3)C2)cc(OC)c1OC", "note": "(stereo not given)", "growth": "86.8%"}, {"smiles": "O=S(=O)(Nc1ccc(-n2cnc3cc(-c4ccc(O)cc4)ccc32)cc1)C1CC1", "growth": "101%"}, {"smiles": "COc1ccc2c(c1)c(-c1nn3c(=O)cc(-c4ccccc4)nc3s1)cn2C", "growth": "63%"}, {"smiles": "COc1ccc(CN2C(=O)/C(=C/c3nc(CO)cs3)SC2=S)cc1", "growth": "92.6%"}, {"smiles": "CN1CCN(c2nc(-c3cnc4ccccc4n3)cc3ccccc23)CC1", "growth": "90.9%"}, {"smiles": "Oc1ccc(CSc2nnc(-c3ccc(Br)cc3)n2-c2ccccc2)c2cccnc12", "growth": "38.2%"}, {"smiles": "CCCCCCNC(=O)Oc1ccc(/C(=C(/C)c2ccc(Cl)cc2)c2ccc(OCCN3CCCC3)cc2)cc1", "growth": "48.3%"}, {"smiles": "C#C[C@]1(O)CC[C@H]2[C@@H]3CC=C4c5sc(Nc6cccc(C)n6)nc5CC[C@]4(C)[C@H]3CC[C@@]21C", "growth": "36.3%"}, {"smiles": "Cn1cc(-c2nn3cc(-c4ccncc4)nc3s2)c2cc(Cl)ccc21", "growth": "44.5%"}, {"smiles": "COc1cc2oc(-c3cccc(NC(=O)c4cc(NC(=O)[C@H](C)NC(=O)OC(C)(C)C)ccc4C)c3)cc(=O)c2c(OC)c1OC", "growth": "63.8%"}, {"smiles": "CN1CCN(Cc2ccc(NC(=O)c3cncc(C#Cc4cnc5ccc(NC6CCOCC6)nn45)c3)cc2C(F)(F)F)CC1", "growth": "-52.9% (active)"}, {"smiles": "CN1CCN(c2nc(-c3csc(-c4ccncc4)n3)cc3ccccc23)CC1", "growth": "71.8%"}, {"smiles": "C#C[C@]1(O)CC[C@H]2[C@@H]3CC=C4c5sc(Nc6cccc(Cl)n6)nc5CC[C@]4(C)[C@H]3CC[C@@]21C", "growth": "16.1%"}, {"smiles": "O=C(N/N=C\\c1ccc(Cl)cc1)c1ccc2nc(-c3ccc(Br)cc3)[nH]c2c1", "growth": "-36% (active)"}, {"smiles": "NC(N)=NS(=O)(=O)c1ccc(N=NC2C(=O)NN(c3ccccc3)C2=O)cc1", "note": "(stereo not given)", "growth": "93.5%"}, {"smiles": "CC1(C)CC[C@]2(C(=O)N3CCCNCC3)CC[C@]3(C)C(=CC[C@@H]4[C@@]5(C)CCC(=O)C(C)(C)[C@@H]5CC[C@]43C)[C@H]2C1", "growth": "101%"}, {"smiles": "COC1=C(c2ccccc2)C(=O)C(OC)=C(c2ccccc2)C1=O", "growth": "100%"}, {"smiles": "CCc1ccc(NC(=O)N[C@@H](Cc2cccc(C)c2)C(=O)N[C@@H]2C(=O)N3CCC[C@H]3C(=O)N3CCCC[C@H]3C(=O)N[C@@H](CO)C(=O)N3C[C@H](C)C[C@H]3C(=O)O[C@H]2C)c(F)c1", "growth": "34.4%"}, {"smiles": "CC(=O)c1ccc(NC(=O)COc2ccc(C3SCC(=O)N3c3ccc(Br)cc3)cc2)cc1", "note": "(stereo not given)", "growth": "95.1%"}, {"smiles": "COc1ccccc1N1CCN(C2=NN=C(c3cccc(Cl)c3)c3ccccc3C2)CC1", "growth": "31.6%"}, {"smiles": "C/C(=N\\NC(=O)CSc1nc2sc3c(c2c(=O)n1-c1ccccc1)CCC(C)C3)c1ccc(Cl)cc1", "note": "(stereo not given)", "growth": "28.2%"}]}]}
